High-throughput results deposited in PubChem by several laboratories.
An excerpt weighted towards active compounds, which were near 12% of everything screened.
INS promoter inh: TRM-6 insulin promoter activity inhibition. TRM-6 cells (human fetal islet line), insulin promoter-eGFP reporter, imaging; reporter expression induced with tamoxifen. inhibition, % at 2 µM. 130,000 tested, 0.9% active. AID 1273;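 active means inhibition above the mean plus 3 SD, with well images judged a real hit on visual review, cut at about 60% in these data, passing the limit was not always enough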
ROMK primary: human ROMK K+ channel modulation, primary screen | 130,000 tested, 2% active | P48048 | Tet-inducible ROMK, thallium flux fluorescence; actives lie on both sides | B-score at 10 µM;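 active means signal ratio slope over the read window, or its plate-corrected B-score, at least 3 SD from the plate mean, either direction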;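 further: B-score of the F/F0 ratio slope over 7 to 12 s after thallium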
Target sequence (P48048 whole entry, looked up): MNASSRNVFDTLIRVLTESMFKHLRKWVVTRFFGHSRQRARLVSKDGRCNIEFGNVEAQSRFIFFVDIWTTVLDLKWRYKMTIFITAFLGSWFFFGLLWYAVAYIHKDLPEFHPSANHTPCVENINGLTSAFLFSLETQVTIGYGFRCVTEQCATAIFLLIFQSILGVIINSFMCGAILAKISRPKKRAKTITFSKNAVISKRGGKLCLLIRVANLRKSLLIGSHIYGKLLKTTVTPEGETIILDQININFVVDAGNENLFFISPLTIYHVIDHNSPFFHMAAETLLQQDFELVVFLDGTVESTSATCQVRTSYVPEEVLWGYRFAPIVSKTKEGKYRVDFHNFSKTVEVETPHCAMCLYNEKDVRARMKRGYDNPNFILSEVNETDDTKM
WT yeast gro inh: growth inhibition of WT yeast, mitochondrial fusion screen; mitochondrial fusion phenotypic screen, WT strain; inhibition, % at 10 µM; 190,000 tested, 2.1% active; in the data active means inhibition above about 58%; tested in S. cerevisiae
Cl transport mod: KCC2 (human) Cl- transport modulation; KCC2 cells, thallium flux FluoZin-2 fluorescence; 190,000 tested, 2.2% active; Q9H2X9; AID 1456; B-score of Tl+ flux slope (higher = more flux/activation; lower = inhibition) at 10 µM;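 active means thallium flux slope and its plate-corrected score both differing from the plate sample mean at a set confidence after two filtering rounds, in either direction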;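 further: slope of fluorescence scaled to starting intensity during 10 to 20 s after thallium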
Lmaj promast: reduces viability of Leishmania major promastigotes | resazurin fluorescence viability | inhibition, % at 10 µM | 200,000 tested, 9% active; in the data active means inhibition above about 50%;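 further: promastigotes grown with compound for 44 hours at 28 °C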
Insulin prom up: MIN6 insulin promoter up-regulation; MIN6 insulin promoter-GFP reporter, high-content imaging; hits give high values; z-score at 5 µM; 190,000 tested, 0.3% active;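 active means z-score above 3 at 5 µM with at least 500 cells counted in the well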
Starred values were filed as active, the others as inactive.

How did CN1CCN(S(=O)(=O)c2ccc(NC(=S)NC(=O)C3CCCC3)cc2)CC1 do in these assays?
ROMK primary: -0.26; WT yeast gro inh: 5; Cl transport mod: 0.33; Lmaj promast: 7

How did O=S(=O)(/C=C/c1ccccc1)N1CCN(c2cccc(Cl)c2)CC1 do in these assays?
INS promoter inh: -14; WT yeast gro inh: 6; Cl transport mod: 0.023; Lmaj promast: -1

Results for Clc1ccc(SCCOCCN2CCc3ccccc3C2)cc1 ?
INS promoter inh: 9; ROMK primary: -1.7; WT yeast gro inh: 61*; Cl transport mod: 0.72; Lmaj promast: 88*; Insulin prom up: -2

Results for CN(CC(O)Cn1cnc2c1c(=O)n(C)c(=O)n2C)c1ccccc1 (stereo not given) ?
ROMK primary: 1.2; WT yeast gro inh: -13; Cl transport mod: -0.068; Lmaj promast: -5; Insulin prom up: 0.08

What do the screens show for `COc1ccccc1N(C)S(=O)(=O)c1ccc(Cl)c(C(=O)OCc2c(C)noc2C)c1`?
INS promoter inh: -65; ROMK primary: -0.37; WT yeast gro inh: 20; Cl transport mod: -0.17; Lmaj promast: 53*; Insulin prom up: -0.86

What do the screens show for `O=C(Nc1ccc(N2CCOCC2)c(Cl)c1)c1ccccc1F`?
INS promoter inh: -9; ROMK primary: 0.33; WT yeast gro inh: 5; Cl transport mod: 1.1; Lmaj promast: -6; Insulin prom up: 0.03

Results for COc1ccc(CN2CCCC(C(=O)c3cccc(C(F)(F)F)c3)C2)cc1O (stereo not given) ?
INS promoter inh: -33; ROMK primary: -0.19; WT yeast gro inh: 22; Cl transport mod: 0.0043; Lmaj promast: 84*; Insulin prom up: -0.19

What do the screens show for `CCc1ccc2[nH]c(=O)c(C3C(C#N)=C(N)Oc4c3ccc3cccnc43)cc2c1` (stereo not given)?
INS promoter inh: 5; WT yeast gro inh: 3; Cl transport mod: 0.2; Lmaj promast: 10; Insulin prom up: -1.3

What do the screens show for `C=CCNc1nnc(Sc2ncccc2[N+](=O)[O-])s1`?
INS promoter inh: 93*; ROMK primary: 0.37; WT yeast gro inh: 4; Cl transport mod: -0.62; Lmaj promast: 16; Insulin prom up: -0.86

Results for Nc1nc(COc2ccc3ccccc3c2)cs1 ?
INS promoter inh: -257; ROMK primary: -1.4; WT yeast gro inh: 75*; Cl transport mod: -2.7; Lmaj promast: -5; Insulin prom up: 0.37

Results for Cc1ccccc1Cn1c(=N)n(CC(=O)c2ccc([N+](=O)[O-])cc2)c2ccccc21 ?
INS promoter inh: 14; WT yeast gro inh: 16; Cl transport mod: 0.81; Lmaj promast: 100*; Insulin prom up: -0.52

What do the screens show for `CCCN1CCN(CCCNC(=O)C2CCCN(c3nc4ccc(OCC)cc4s3)C2)CC1` (stereo not given)?
INS promoter inh: -10; WT yeast gro inh: -8; Cl transport mod: -0.021; Lmaj promast: 64*; Insulin prom up: 0.76

What do the screens show for `O=C(NNC(=O)c1ccc(NC(=O)c2ccccc2)cc1)c1ccccc1`?
WT yeast gro inh: 2; Cl transport mod: 0.14; Lmaj promast: -3; Insulin prom up: -0.14

What do the screens show for `COc1cccc(C(=O)N2CCn3c2nc2ccccc23)c1`?
INS promoter inh: -72; ROMK primary: 0.84; WT yeast gro inh: -14; Cl transport mod: 0.29; Lmaj promast: -1; Insulin prom up: 0.91

How did COc1ccc(-c2cn(-c3ccc(Br)cc3)c3[n+]2CCS3)cc1 do in these assays?
INS promoter inh: 50; ROMK primary: -0.15; WT yeast gro inh: -7; Cl transport mod: 0.049; Lmaj promast: 100*; Insulin prom up: -1.7

How did O=C(/C=C/c1ccccc1)C1C(=O)c2ccccc2C1=O do in these assays?
WT yeast gro inh: 16; Cl transport mod: 36*; Lmaj promast: 9; Insulin prom up: 0.62

How did COc1ccc(CC2(CO)CCN(Cc3cccnc3)CC2)cc1 do in these assays?
INS promoter inh: 8; WT yeast gro inh: 7; Cl transport mod: -0.7; Lmaj promast: 89*; Insulin prom up: 1.5

How did Cc1ccc(C)c(NC(=O)CN(C)C(=O)c2cccc(S(=O)(=O)N(C)C)c2)c1 do in these assays?
INS promoter inh: -22; ROMK primary: -0.35; WT yeast gro inh: -9; Cl transport mod: 1.7; Lmaj promast: 6; Insulin prom up: -0.76

What do the screens show for `CC(=O)Nc1nc(-c2ccc(Br)s2)cs1`?
INS promoter inh: -12; WT yeast gro inh: 26; Cl transport mod: 0.14; Lmaj promast: -4; Insulin prom up: 5*

How did Cc1c(C(=O)OC(C)CCN(C)C)oc2ccccc12 (stereo not given) do in these assays?
WT yeast gro inh: -2; Lmaj promast: 85*; Insulin prom up: -0.59

Results for Cn1c(Sc2ccc([N+](=O)[O-])cc2C(F)(F)F)nnc1-c1ccccc1 ?
ROMK primary: -1.1; WT yeast gro inh: 1; Cl transport mod: 0.55; Lmaj promast: 62*; Insulin prom up: 0.05

What do the screens show for `CCN(CC)CCSc1nc(O)c(-c2ccccc2)c(=O)n1-c1ccccc1`?
INS promoter inh: 32; ROMK primary: -0.01; WT yeast gro inh: -1; Cl transport mod: 0.027; Lmaj promast: -3; Insulin prom up: 0.08

What do the screens show for `CCn1c(C)nc2cc(C(=O)N/N=C/c3cccc(OC)c3O)ccc21`?
ROMK primary: 1.5; WT yeast gro inh: 12; Cl transport mod: -0.43; Lmaj promast: 94*; Insulin prom up: -0.24

How did CCOC(=O)C1=C(C)NC(=O)NC1c1ccc(-c2ccccc2F)o1 (stereo not given) do in these assays?
INS promoter inh: 0; ROMK primary: -0.29; WT yeast gro inh: -7; Cl transport mod: 0.038; Lmaj promast: 6; Insulin prom up: 0.19

Results for CCOCCCN(Cc1ccco1)C(=O)c1cc2c(=O)[nH]c3ccc(C)cc3c2s1 ?
WT yeast gro inh: 6; Lmaj promast: 73*; Insulin prom up: -0.92

Results for CC(C)(C)n1ncc2c(=O)n(CC(=O)NCc3ccccc3)cnc21 ?
ROMK primary: 4.2*; WT yeast gro inh: 10; Cl transport mod: 0.084; Lmaj promast: -8

What do the screens show for `C#CCNC(=O)c1cccn1-c1ncc(C(F)(F)F)cc1Cl`?
ROMK primary: -0.08; WT yeast gro inh: 5; Cl transport mod: 0.8; Lmaj promast: 4; Insulin prom up: 0.17

How did Cc1cc(/C=N/NC(N)=S)c(C)n1-c1cccc(Cl)c1 do in these assays?
ROMK primary: 2.2; WT yeast gro inh: 6; Cl transport mod: -0.55; Lmaj promast: 94*; Insulin prom up: -0.2

Results for COc1ccc(CCn2c(NN=C(C)C)nc3c2c(=O)[nH]c(=O)n3C)cc1 ?
Cl transport mod: 0.17; Insulin prom up: -0.14
